Compounds with a hit are over-represented: about 3.4% of the library has one in this group of screens.
GPR151 ag: human GPR151 activation; Q8TDV0; PathHunter beta-arrestin GPR151 cells, luminescence; activation, % at 11.2 µM; hit rate 1% among 650,000; AID 1508602; in the data active = activation above about 4.9%;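 also: 0% = median of compound wells and 100% = cells with positive control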
FBW7 act: activators of human E3 ligase FBW7. Q969H0. AlphaScreen FBW7–phospho-cyclin E peptide binding, activator screen. normalized activity (activation), % at 26.1 µM. hit rate 0.13% among 650,000. AID 1259310; in the data active = normalized activity above about 1.9%;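 also: purified mutant Fbw7 with reduced substrate affinity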
MITF primary: human MITF inhibition, primary screen; O75030; AlphaScreen MITF homodimerization, bead proximity signal; inhibition, % at 2.6 µM; hit rate 0.91% among 650,000; in the data active = inhibition above about 50%;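 also: 0% = vehicle wells with protein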
Target sequence (O75030 whole entry, looked up): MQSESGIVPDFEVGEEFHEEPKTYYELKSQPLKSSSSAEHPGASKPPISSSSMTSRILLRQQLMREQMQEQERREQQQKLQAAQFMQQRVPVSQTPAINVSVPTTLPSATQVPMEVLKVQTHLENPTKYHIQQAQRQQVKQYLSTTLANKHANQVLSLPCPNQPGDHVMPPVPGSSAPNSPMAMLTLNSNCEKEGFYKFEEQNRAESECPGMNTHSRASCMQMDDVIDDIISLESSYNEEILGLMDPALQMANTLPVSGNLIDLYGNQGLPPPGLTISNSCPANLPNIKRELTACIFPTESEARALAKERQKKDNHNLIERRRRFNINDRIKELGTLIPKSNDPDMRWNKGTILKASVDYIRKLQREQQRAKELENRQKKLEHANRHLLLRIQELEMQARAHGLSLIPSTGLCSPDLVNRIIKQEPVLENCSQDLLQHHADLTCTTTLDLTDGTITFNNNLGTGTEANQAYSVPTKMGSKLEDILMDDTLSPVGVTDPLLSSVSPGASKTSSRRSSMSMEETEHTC
TEAD-YAP block: TEAD-YAP interaction inhibition; HEK-TIYL cells, TEAD-Gal4/YAP UAS-luciferase luminescence; hit rate 1.4% among 640,000; AID 1259422; inhibition, % at 9.12 µM; in the data active = inhibition above about 32%;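 also: 0% = median of test compound wells and 100% = reference inhibitor wells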
MITF inh conf: confirmation of human MITF inhibitors; inhibition, % at 2.6 µM; AlphaScreen MITF homodimerization, biotin/His-MITF beads; hit rate 16% among 4,700; AID 1259372; shares compounds with MITF primary;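 active = inhibition above a cutoff derived from the DMSO control wells, cut at about 28% in these data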;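 also: 0% = MITF dimer wells with DMSO only; inhibitors lower the bead chemiluminescence by keeping MITF from dimerizing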
AS interf DR: counter-screen: compounds optically interfering with AlphaScreen. AlphaScreen optical interference counterscreen, cell-free. hit rate 6% among 480. AID 1259373. shares compounds with MITF primary. IC50, µM; call rule not given here
AS interf ctr: optically interferes with AlphaScreen signal. shares compounds with MITF primary. LysRS AlphaScreen counterscreen, signal interference, triplicate. inhibition, % at 2.6 µM. hit rate 7.6% among 4,700. AID 1259376;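 active = inhibition above a cutoff derived from the DMSO control wells, cut at about 30% in these data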
Active calls of the source: *; . = not tested or not shown.

SMILES	GPR151 ag	FBW7 act	MITF primary	TEAD-YAP block	MITF inh conf	AS interf ctr	others
COc1ccc(-c2ccc(S(=O)(=O)N3CCOCC3)cc2)cc1	0	0	11	-1	.	.
CC(C)(C)c1nnc(NC(=O)c2cccnc2Cl)s1	2	0	-9	-3	.	.
CCc1ccc(NS(=O)(=O)c2ccc(OC)c(I)c2)cc1	2	0	5	4	.	.
O=C1/C(=C/c2c(NCCO)nc3ccccn3c2=O)SC(=S)N1C1CCCCC1	2	0	-2	10	.	.
COc1ccc(C(=O)N2CCN(Cc3ccccc3Br)CC2)cc1	0	0	59*	3	1	8
CCc1ccc(NC(=O)CNCC(C)O)cc1 (centres undefined)	2	0	56*	-9	-16	0
CCc1ccc(NC(=O)c2ccc(NCc3ccccc3OC)c([N+](=O)[O-])c2)cc1	0	0	4	1	.	.
Cc1ccccc1NC(=O)NC1(C(F)(F)F)Oc2ccc(Cl)cc2O1 (centres undefined)	0	0	29	4	.	.
COc1cc(C2C=C(c3ccc(F)cc3)Nc3ncnn32)ccc1OC(F)F (centres undefined)	0	0	-8	11	.	.
CCOC(=O)N1CCN(c2c(NCCCN3CCN(CC)CC3)c(=O)c2=O)CC1	2	0	-1	6	.	.
CCc1ccc(CN2CCN(S(=O)(=O)c3ccccc3[N+](=O)[O-])CC2)cc1	0	0	28	-4	.	.
COc1ccc(Br)cc1CN1CCN(C(=O)c2cccs2)CC1	0	0	64*	1	-8	-6
CN(C)CCN(C)Cc1ccccc1[N+](=O)[O-]	-1	0	76*	-2	10	17
COC(=O)c1ccc2c(=O)n(Nc3nc(C)cc(C)n3)c(SCc3cccc(F)c3)nc2c1	0	0	-2	2	.	.
O=C(C1CCN(Cc2ccccc2)CC1)N1CCN(C/C=C/c2ccccc2)CC1	2	0	60*	17	10	13
COc1ccc(OC)c(/C=C(\C#N)C(=O)Nc2ccc([N+](=O)[O-])cc2)c1	1	0	-13	0	.	.
c1cncc(CN2CCN(Cc3ccncc3)CC2)c1	1	0	77*	5	7	0
c1ccc(CN2CCC(NCc3cccnc3)CC2)cc1	-1	0	70*	-11	6	11
COc1ccc(C(=O)Nc2ccc3c(c2)COC3=O)cc1OC	1	0	19	-7	.	.
Cc1ccc(C2CC(=O)C=C(O)C2)cc1 (centres undefined)	-1	0	-3	-1	.	.
CC1=NN(c2cccc3ccccc23)C(=O)C1	-1	-2	10	8	.	.
C/C(=N\NC(=O)Cc1cc(=O)[nH][nH]1)c1ccco1	-1	0	59*	7	56*	4	AS interf DR=>6.5
O=C(NCC1CCCO1)C(=O)Nc1nccs1 (centres undefined)	2	0	99*	-6	-4	-1
Cc1ccc(OCCN2CCCCC2)c([N+](=O)[O-])c1	2	0	64*	-7	19	14
COc1ccc(C(=O)N2CCNC(=O)C2CC(=O)Nc2cccc(Cl)c2Cl)cc1 (centres undefined)	0	0	11	-3	.	.
SMILES	GPR151 ag	FBW7 act	MITF primary	TEAD-YAP block	MITF inh conf	AS interf ctr	others
CCc1ccccc1Nc1ncnc(N)c1[N+](=O)[O-]	0	0	7	-16	.	.
CNC(=O)c1cc(N2CCOCC2)ccc1Nc1cc(Nc2ccc3c(c2)CC(=O)N3)ncc1C(F)(F)F	-1	0	-11	18	.	.
CCOc1cc(CN2CCN(CC3CC=CCC3)CC2)ccc1OC (centres undefined)	0	0	70*	-2	-7	-1
CS(=O)(=O)N1CCN(Cc2cccc([N+](=O)[O-])c2)CC1	-1	0	72*	4	7	17
C=CCc1cc(Cl)ccc1OCCNCCN1CCOCC1	0	0	76*	5	-9	0
CN1CCC(=NNC(=O)c2c[nH]c3ccccc23)CC1	-1	0	5	-7	.	.
CC(C)(C)CC(C)(C)NC(=O)c1cccc([N+](=O)[O-])c1	-2	1	70*	2	2	10
COc1cc(-c2nc3sc4c(c3c(=O)[nH]2)CCCC4)ccc1OC(=O)c1ccc(F)cc1	0	0	75*	3	-2	-5
CCN1CCN(CCOc2cccc(Cl)c2Cl)CC1	2	0	72*	-2	8	14
Cc1nc(N2CCC(C(N)=O)CC2)c2c(C)c(C)sc2n1	1	0	10	7	.	.
CCOC(=O)c1c(C)n(-c2ccc(C)cc2)c2ccc(OCC(O)CN3CCN(CCO)CC3)cc12 (centres undefined)	-1	0	86*	-6	17	6
O=C(/C=C/c1ccco1)Nc1nnc(-c2ccco2)s1	0	0	52*	30	57*	8	AS interf DR=>6.5
CCOC(=O)c1cnc(-n2[nH]c(C)c(CCO)c2=O)[nH]c1=O	-1	0	86*	-4	13	65*
COc1ccc(CN2CCN(Cc3ccccc3[N+](=O)[O-])CC2)c(OC)c1	-1	0	52*	-4	5	12
CC(=O)c1cccc(NC(=O)c2cc3nc(C)ccc3o2)c1	-2	0	1	7	.	.
CC(NS(=O)(=O)c1cc(Cl)ccc1Cl)C(=O)NC1CCCCC1 (centres undefined)	-1	0	57*	2	-4	1
N#Cc1c(NC(=O)c2nn3c(C(F)(F)F)cc(-c4cccs4)nc3c2Cl)sc2c1CCCCC2	0	0	7	-3	.	.
COc1ccccc1CN(CCCN(C)C)CCCN(C)C	1	0	34	3	.	.
Cc1ccc([N+](=O)[O-])c(OCCOCCN2CCN(Cc3ccccc3)CC2)c1	0	0	70*	-5	12	0
CS(=O)(=O)NCc1nnc(SCc2ccc(F)cc2)n1-c1ccc(F)cc1	0	0	7	11	.	.
CCOC(=O)c1c(NC(=O)CN2CCN(Cc3ccccc3)CC2)sc(C(C)=O)c1C	-1	0	20	4	.	.
CCN(CC)c1ccc(/C=N/NC(=O)c2ccc(OC)cc2)c(O)c1	-1	0	-29	8	.	.
O=C1CCCN1CCCn1c(SCc2c(F)cccc2F)nc2ccccc2c1=O	0	0	0	1	.	.
COc1cccc(CN2CCN(Cc3ccc(Cl)cc3)CC2)c1OC	1	0	70*	-10	2	8
CCOC(=O)C1=C(COC(=O)CNS(=O)(=O)/C=C/c2ccccc2)NC(=O)NC1C (centres undefined)	0	0	14	0	.	.
CC(C)N(C(=O)Cn1c(CO)nc2ccccc21)c1ccccc1	0	0	14	6	.	.
O=C(CC1Nc2ccccc2NC1=O)Nc1cccc(Cl)c1 (centres undefined)	1	0	65*	4	2	-11
COc1ccc(CN2CCN(C(=O)c3ccncc3)CC2)cc1OC	0	0	70*	3	-9	-3
COc1ccc(CNCCSc2nccn2C)cc1	1	0	70*	-6	12	15
Fc1ccc(CN2CCN(C3CCC(c4ccccc4)CC3)CC2)cc1 (centres undefined)	1	0	66*	-1	1	9
